These results are taken from PubChem BioAssay.

The nature of the test: compound effects on multiple myeloma cell viability – MM1S, calcein-AM fluorescence, 48 h, basal, profiling panel (AID 1165).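 Further: viability of MM1S multiple myeloma cells under basal unstimulated conditions; test concentration not given here.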 The settings on record: higher = more signal.
On to `CC1CC/C=C\[C@H]2OC34C=CCN(C(C)C)C(=O)[C@H]3N(CCO)C(=O)[C@@H]4C2C(=O)O1` (stereo partly specified), for which the z-score was 0.824.

Regarding `C=C(/C(=C/C[C@H](OC(=O)c1ccncc1)c1ccc(CO)o1)c1cnc2ccccc2c1)C(C)C`, the z-score is -2.88. As for `Cc1ccc(F)cc1S(=O)(=O)N[C@@H]1CCN(Cc2ccc(Br)cc2)C1`, the figure is -1.24. As for `CN1C2C=C(CCCO)C(C3C(=O)N(C(N)=O)C(=O)C32)C1C1CC1` (stereo unspecified), the figure is 0.0641. To `Cc1ccc(S[C@]2(C(=O)O)CC(=O)N(C3CCCCC3)[C@@H]2c2ccc(CO)cc2I)cc1` belongs -2.64; to `COCCOC(=O)N1C(=O)[C@@]2(c3cc(C#CC4(O)CCCCCC4)ccc31)[C@H](C(=O)N1CCc3cc(OC)c(OC)cc3C1)[C@H]1C(=O)O[C@H](c3ccccc3)[C@H](c3ccccc3)N1[C@@H]2c1ccc(OCCO)cc1`, -1.83. Consider `COC(=O)[C@@]1(Cc2ccc(OC)cc2)[C@H]2c3cc(C(=O)N4CCCC4)n(CCc4c[nH]c5ccc(O)cc45)c3C[C@H]2CN1C(=O)c1ccccc1`, for which the z-score is -0.927. To `CN(C)C(=O)[C@]1(CCC(=O)OC(C)(C)C)N=C(c2ccc(OCCCO)cc2)O[C@@H]1c1ccccc1CN=[N+]=[N-]` belongs 0.545.

Take `CCOC(=O)C1=CC[C@@H](c2ccccc2)N(S(=O)(=O)c2ccc(C)cc2)[C@H]1c1ccccc1`: the z-score is -1.79.

Turning to `NC(=O)[C@H]1[C@@H]2C(=O)O[C@@H](c3ccccc3)[C@@H](c3ccccc3)N2[C@@H](c2ccc(OCCO)cc2)[C@]12C(=O)Nc1ccc(C#CCCO)cc12`, the z-score was 0.227.

On to `CCCCCCCCCC(O)C1C=CC2C(=O)N(c3ccccc3)C(=O)C2N1Nc1cc(OC)c(OC)c(OC)c1` (stereo unspecified), for which the z-score is -3.83. As for `COc1cc(OC)c(C(O)C2C=CC3C(=O)N(Cc4ccccc4)C(=O)C3N2n2cnnc2)cc1Br` (stereo unspecified), the figure is -0.125.

As to `O=C1O[C@@H](c2ccccc2)[C@@H](c2ccccc2)N2[C@@H](c3ccc(OCCO)cc3)[C@]3(C(=O)Nc4ccc(C#CC5=CCCCC5)cc43)[C@@H](C(=O)NC[C@H](O)c3ccccc3)[C@H]12`, the z-score is 0.0056.

`CC(C)[Si](C#CCCCC#N)(O[C@H](c1ccccc1)c1cn(Cc2ccccc2)nn1)C(C)C`: the z-score was 0.444. To `CC1=C2[C@@H](CCc3ccccc3)OB(O)C[C@@H]2[C@@H]2C(=O)N(C)C(=O)[C@@H]2C1` belongs -2.12; to `COc1ccc([Si](C)(C)[C@H]2[C@H](CC(=O)N(CCO)Cc3ccccc3)O[C@@]3(C(=O)N(C)c4c(Br)cc(C)cc43)[C@@H]2C)cc1`, -2.75; to `C=CC[C@@]1(C(=O)NCCCOC)N=C(c2ccc(OCCCO)cc2)O[C@@H]1c1ccccc1N=[N+]=[N-]`, -1.06. To `COC(=O)C(CC#Cc1ccc2c(c1)[C@]1(C(=O)N2)[C@H](c2ccc(O)cc2)N2[C@H](c3ccccc3)[C@H](c3ccccc3)OC(=O)[C@H]2[C@@H]1C(=O)NC[C@H](O)c1ccccc1)C(=O)OC` belongs -1.58; to `COc1ccc([Si](C)(C)[C@H]2[C@H](CC(=O)N3Cc4ccccc4C[C@H]3CO)O[C@@]3(C(=O)N(Cc4ccc(N5CCOC5=O)cc4)c4ccccc43)[C@@H]2C)cc1`, -2.92.

On to `COC(=O)c1c(CC[C@@H](CO)NC(=O)N[C@@H](C)Cn2cc(-c3ccccn3)nn2)oc(C(C)=O)c1C(=O)OC`, for which the z-score is 0.226. To `COCC(=C=CC[C@H](O)c1ccc(OCCO)cc1)CCO` belongs -1.28. As for `N[C@@H](Cc1ccccc1)C(=O)NCc1cn(Cc2ccccc2)nn1`, the z-score was -0.0838.

With `CCOC(=O)C[C@H]1[C@H](OC(=O)Cc2ccc3c(c2)OCO3)[C@@H](NC(=O)c2ccc3ccccc3n2)c2cc(OCCCO)ccc2N1C(=O)c1ccccc1`, the z-score was 0.26. As for `CC(CO)N1C(=O)[C@]2(C)C3C(=O)OCCC/C=C\[C@H]3OC23C=CCN(c2ccc(Cl)cc2)C(=O)[C@@H]13` (stereo partly specified), the figure is 1.77; as for `CC(=O)NCCCC[C@@H]1NC(=O)[C@@H]2C[C@H](C(=O)NCCCCCN)[C@H](c3ccc(O)cc3)N2C1=O`, -0.449; as for `COC(=O)[C@@]1(Cc2ccccc2)[C@H]2c3cc(C(=O)N(C)C)n(Cc4ccc(C)o4)c3C[C@H]2CN1C(=O)c1ccccc1`, -1.01. Regarding `CCCC[C@@H](O)C1=C(COc2ccccc2)C[C@H]2C(=O)N(Cc3ccccc3)C(=O)[C@H]2[C@H]1CO`, the z-score was -0.189. With `COC(=O)C1(CC(C)C)C=C2C(=C(c3ccccc3)C(=O)C2C)CN1` (stereo unspecified), the z-score is 0.601. To `COc1ccc(CCNC(=O)[C@@]2(c3ccc([N+](=O)[O-])cc3)CC(=O)N(C3CCCCC3)[C@@H]2c2ccc(CO)cc2)cc1` belongs 0.547.

Take `COCCCNC(=O)[C@@]1(Sc2ccc(C)cc2)CC(=O)N(C2Cc3ccccc3C2)[C@@H]1c1ccc(CO)cc1`: the z-score is 0.762. To `CS(=O)(=O)CCOC(=O)C1=CC(c2ccc(CO)cc2)=CC(C2CC2)N(Cc2sc3ccccc3c2Cl)C=C1C(=O)OCCS(C)(=O)=O` (stereo unspecified) belongs -3.29. As for `C=CCOC(=O)[C@@H]1[C@H]2C(=O)O[C@H](c3ccccc3)[C@H](c3ccccc3)N2[C@H](c2ccc(OCCOC(=O)[C@@H]3C[C@@H]4C(=O)N[C@@H](CCCC[N+](C)(C)C)C(=O)N4[C@@H]3c3ccc(O)cc3)cc2)[C@@]12C(=O)Nc1ccc(I)cc12`, the figure is -2.03; as for `OCCCC1=CC(c2ccc(CN3CCCC3)cc2)N(Cc2cc3c(cc2Br)OCO3)CC1` (stereo unspecified), -2.99; as for `CC(c1ccccc1)C(O)C1C=CC2C(=O)N(C)C(=O)C2N1Nc1ccccc1` (stereo unspecified), -2.65. To `CC(C)N1C(=O)C[C@@](C(=O)O)(c2ccc([N+](=O)[O-])cc2)[C@H]1c1ccc(CO)cc1` belongs 0.389; to `CCCC#C[Si](O[C@H](CC)c1cn([C@H](C)c2ccccc2)nn1)(C(C)C)C(C)C`, -1.32.
